# Measurements reported in PubChem BioAssay.
# Biological target: NADPH oxidase 5 (Homo sapiens) (UniProt Q96PH1)
# Assay: NOX5-dependent H2O2 signal modulators, primary screen, NOX inhibitor project, cell-based, HEK293-NOX5, Amplex Red fluorescence (AID 1161)
# Details: HEK293-NOX5, ionomycin, 45 min, higher = more signal
# Chain of NADPH oxidase 5 (Homo sapiens) (Q96PH1 whole entry, looked up): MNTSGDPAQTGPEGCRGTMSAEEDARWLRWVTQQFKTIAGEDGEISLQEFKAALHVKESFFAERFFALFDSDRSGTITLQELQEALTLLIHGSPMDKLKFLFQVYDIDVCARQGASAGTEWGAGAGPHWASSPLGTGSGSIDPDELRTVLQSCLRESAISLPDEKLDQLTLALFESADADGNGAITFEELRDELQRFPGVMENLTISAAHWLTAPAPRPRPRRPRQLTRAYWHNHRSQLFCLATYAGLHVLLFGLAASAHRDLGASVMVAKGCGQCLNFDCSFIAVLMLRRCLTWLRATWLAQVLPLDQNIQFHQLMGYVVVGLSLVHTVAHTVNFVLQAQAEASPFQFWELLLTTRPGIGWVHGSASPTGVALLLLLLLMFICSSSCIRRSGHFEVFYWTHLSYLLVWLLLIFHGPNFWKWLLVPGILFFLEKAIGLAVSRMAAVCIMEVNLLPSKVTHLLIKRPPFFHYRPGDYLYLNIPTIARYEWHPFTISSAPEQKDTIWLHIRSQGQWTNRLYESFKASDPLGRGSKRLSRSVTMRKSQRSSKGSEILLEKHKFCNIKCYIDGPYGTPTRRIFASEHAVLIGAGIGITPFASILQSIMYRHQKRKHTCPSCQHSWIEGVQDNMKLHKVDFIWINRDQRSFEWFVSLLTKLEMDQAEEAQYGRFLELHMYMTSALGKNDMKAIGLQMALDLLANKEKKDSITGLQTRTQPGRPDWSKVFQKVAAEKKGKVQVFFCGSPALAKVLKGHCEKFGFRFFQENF
row,Compound,z-score
1,COC(=O)[C@]1(Cc2ccccc2)N=C(c2ccc(OCCCO)cc2)O[C@@H]1c1ccccc1CN=[N+]=[N-],-2.36
2,COC(=O)C(CC#Cc1ccc2c(c1)[C@]1(C(=O)N2)[C@H](c2ccc(OCCO)cc2)N2[C@H](c3ccccc3)[C@H](c3ccccc3)OC(=O)[C@H]2[C@@H]1C(=O)N1CCCCCCC1)C(=O)OC,1.44
3,C[C@]1(C(=O)O)c2ccccc2C(=O)N(Cc2cc(F)cc(C(F)(F)F)c2)[C@H]1c1ccc(CO)cc1,-2.26
4,O=C(NC1CC1)[C@@H]1c2ccccc2C(=O)N(CC23CC4CC(CC(C4)C2)C3)[C@H]1c1ccc(CO)cc1,0.412
5,COC(=O)[C@@]1(Cc2ccc(OC)cc2)[C@H]2c3cc(C(=O)N4CCCC4)n(CCn4cc([N+](=O)[O-])nc4C)c3C[C@H]2CN1C(=O)c1ccccc1,-2.54
6,CC1CC/C=C\[C@H]2OC34C=CCN(c5ccc6ccccc6c5)C(=O)[C@H]3N(C(C)CO)C(=O)[C@@H]4C2C(=O)O1 (stereo partly specified),1.58
7,O=C1C[C@]2(c3ccc([N+](=O)[O-])cc3)C(=O)N(C3CC3)c3cc(CO)ccc3[C@H]2N1C1CCCCC1,0.0695
8,CCN(CC)c1ccc(N2CC=CC34O[C@@H]5C=CCCOC(=O)C5[C@H]3C(=O)N(C(C)CO)[C@@H]4C2=O)cc1 (stereo partly specified),0.772
9,COC(=O)[C@@]1(Cc2ccccc2)[C@H]2c3cc(C(=O)N(C)C)n(CCO)c3C[C@H]2CN1C(=O)c1ccccc1,-0.912
10,COc1cc(CO)cc(I)c1O[C@H]1C=C(C(=O)NCCO)C[C@@H](NC2CCCCCC2)[C@@H]1O,-0.579
11,O=C1C2C=CC(C(O)c3cccs3)N(Nc3ccc([N+](=O)[O-])cc3)C2C(=O)N1c1ccccc1 (stereo unspecified),-1.55
12,CCOC(=O)C[C@H]1[C@H](OC(=O)c2ccccc2-c2ccccc2)[C@@H](NC(=O)C2CCCCC2)c2cc(OCCCO)ccc2N1C(=O)c1ccc2ccccc2n1,2.62
13,COC(=O)[C@@]1(Cc2ccc(F)cc2)[C@H]2c3cc(C(=O)N4CCCC4)n(Cc4ccccn4)c3C[C@H]2CN1C(=O)c1ccccc1,-2.47
14,C=C(CCCC)/C(=C/C[C@H](OC(=O)c1ccncc1)c1ccccc1OCCO)c1cc(C(=O)OC)ccc1OC,-1.67
15,O=C(NCc1ccccc1)[C@@H]1c2ccccc2C(=O)N(Cc2cc(C(F)(F)F)cc(C(F)(F)F)c2)[C@H]1c1ccc(CO)cc1,1.52
16,COc1ccc([Si](C)(C)[C@H]2[C@H](CCO)O[C@@]3(C(=O)N(Cc4ccc(NC(=O)[C@H](C)O)cc4)c4ccccc43)[C@@H]2C)cc1,-0.66
